Assay outcomes as filed in PubChem.
NALP3 yeast inh – inhibitors of NALP3 inflammasome in yeast | Yeast reconstituted NLRP3/ASC/caspase-1, beta-gal luminescence, 24 h | hit rate 0.39% among 330,000 | inhibition, % at 10 µM | AID 2825;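 active = inhibition of 50% or more; inactive = inhibition below 50%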;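 also: plate controls were induced DMSO wells for no effect and uninduced yeast grown without galactose for full effect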
tim23-1 inh – inhibits growth of tim23-1 mutant yeast; inhibition, % at 20 µM; AID 463212; hit rate 1.3% among 330,000; S. cerevisiae tim23-1 growth, BacTiter-Glo luminescence, 24 h;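 active = growth inhibition of the mutant yeast at or above 50%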;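 also: temperature-sensitive mutant grown at 25 °C; plate controls were DMSO-treated mutant yeast for no effect and medium wells lacking yeast for full effect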
tim10-1 inh – tim10-1 yeast growth inhibition | AID 463190 | inhibition, % at 20 µM | S. cerevisiae tim10-1 ts strain growth, BacTiter-Glo, 24 h | hit rate 2.2% among 330,000;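 active = inhibition of at least 40%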;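 also: mutant grown at 25 °C; 0% = DMSO wells with yeast and 100% = wells holding no yeast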
V-ATPase pHluor – regulators of yeast V-ATPase proton transport | S. cerevisiae, pHLuorin cytosolic pH fluorescence | response, % at 10 µM | hit rate 0.37% among 350,000 | AID 504577; in the data active = response mostly above about 7.3%, no sharp cut-off; inactive = mostly below about 5.4%; also: actives read high
TIM10 inh – TIM10 yeast growth inhibition. S. cerevisiae TIM10 strain growth, BacTiter-Glo luminescence, 24 h. inhibition, % at 10 µM. hit rate 1.4% among 330,000. AID 463195;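 active = inhibition of 40% or more at the single tested concentration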;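 also: wild-type TIM10 isogenic control strain grown at permissive 25 °C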
NALP1 inh – inhibitors of NALP1 inflammasome in yeast; S. cerevisiae NALP1/ASC/caspase-1 growth, X-gal OD620, 72 h; inhibition, % at 10 µM; hit rate 0.61% among 280,000; in the data active = inhibition mostly above about 24%, no sharp cut-off; inactive = mostly below about 32%
TIM10 conf – TIM10 yeast growth inhibition, confirmed; AID 463215; shares compounds with TIM10 inh; hit rate 63% among 4,600; inhibition, % at 10 µM; S. cerevisiae tim10 strain growth, BacTiter-Glo luminescence, 24 h;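 active = inhibition of yeast growth at or above a set limit in either of two replicates at 10 µM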;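 also: this counterscreen used the strain with wild-type TIM10; 0% = yeast with DMSO and 100% = medium wells lacking yeast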
The depositor's hits bear a star; nt = not tested or not shown. Most compounds without a hit are left out; they make up all but 4.2% or so of the library.

SMILES	NALP3 yeast inh	tim23-1 inh	tim10-1 inh	V-ATPase pHluor	TIM10 inh	NALP1 inh	TIM10 conf
Cc1cc(C)nc(SCC(=O)N/N=C/c2ccc3c(c2)OCO3)n1	11	7	-5	-6	-5	1	nt
COc1cccc(-n2nnnc2S(C)(=O)=O)c1	-21	-49	-13	3	59*	18	48*
Cc1ccc(S(=O)(=O)N2CC(=O)Nc3ccccc32)c(C)c1NS(C)(=O)=O	20	-2	-2	-1	0	12	nt
CCC(c1nnc(SCc2nc3ccccc3s2)n1Cc1ccccc1)N(C)C (configuration not stated)	22	23	33	-2	41*	15	-18
CC(=O)NC/C(C)=N\Nc1ccc([N+](=O)[O-])cc1	23	5	31	0	49*	28	-33
O=C(Oc1ccc2c(c1)OCO2)c1ccc(Br)c(S(=O)(=O)N2CCOCC2)c1	-18	20	23	6	27	12	nt
CCOC(=O)c1cnc2c(OC)cccc2c1N1CCN(c2ccccc2OC)CC1	31	34	37	2	42*	15	-23
CCn1cc([N+](=O)[O-])c(C(=O)N2N=C3/C(=C/c4cccs4)CCCC3C2c2cccs2)n1 (configuration not stated)	12	27	33	2	41*	9	9
N/C(=N\OC(=O)c1ccc2ccccc2c1)c1ccccc1Cl	26	15	36	4	84*	26	85*
CC(=O)C(Cc1ccccc1)NC(=O)COC(=O)c1cccc(C)c1[N+](=O)[O-] (configuration not stated)	17	17	10	2	5	nt	nt
O=C(CNS(=O)(=O)c1ccc(Br)s1)NCC1COc2ccccc2O1 (configuration not stated)	19	-19	33	2	61*	18	49*
COC(=O)c1ccc(C(C(=O)NC2CCCCC2)N(Cc2ccc(F)cc2)C(=O)Cc2cccs2)cc1 (configuration not stated)	9	8	15	-7	-6	11	nt
Cn1c(=O)c2c(-c3ccccc3)n3c4ccccc4ncc3c2n(C)c1=O	18	17	24	nt	42*	nt	-16
Cn1c2c(c3ccccc31)CC/C2=N\O	26	7	9	8	1	26	nt
Cc1cc(O)c2c(-c3ccccc3)cc(=O)oc2c1	-95	47	32	-3	31	-9	nt
CCOc1cc(/C=C2\SC(=NC)N(C)C2=O)c(Br)cc1OC(C)=O	-32	29	34	0	82*	-24	29
O=C(CCCN1C(=O)/C(=C/c2cccc(Br)c2)SC1=S)NCCCN1CCOCC1	26	39	29	0	28	-6	nt
CCOc1ccccc1NC(=O)C(C)SCc1ccccc1 (configuration not stated)	31	25	-7	1	-19	6	nt
Cn1nc(C(F)(F)F)c(-c2ccc(Br)cc2)c1NC(=O)c1cccnc1	21	9	23	2	12	nt	nt
CCCCNC1=CC(=O)C(NCCCC)=CC1=O	nt	nt	nt	-4	nt	nt	nt
Cc1snc(SCc2ccc(F)cc2)c1C#N	38	9	1	-5	-21	13	nt
O=C(NC1CCCC1)C(c1ccc(F)cc1)N(Cc1ccc(Cl)cc1)C(=O)CCl (configuration not stated)	-3	46	32	0	42*	21	43*
Cc1ccc(CNC(=O)c2cn(C3CCCCC3)c(=O)c3c2c2ccccc2n3C)o1	7	26	26	2	43*	-8	-10
Cc1c(C(=O)C(=O)N2CCN(C)CC2)c2ccccc2n1C	-2	2	7	1	-12	10	nt
COc1ccc(Nc2nc(Cl)c(C=O)s2)cc1	11	44	29	-3	46*	-1	18
SMILES	NALP3 yeast inh	tim23-1 inh	tim10-1 inh	V-ATPase pHluor	TIM10 inh	NALP1 inh	TIM10 conf
O=C(Nc1ccccc1)c1ccc(S(=O)(=O)N2CCCC2)cc1	21	9	16	-1	6	-11	nt
CCN(CC)C(=S)SC1CCCCN(C(=O)c2ccccc2)C1=O (configuration not stated)	-16	36	28	-2	40	-6	22
COc1ccccc1C(=O)N(NC(=O)Oc1ccccc1)C(C)(C)C	-6	5	25	2	-4	22	nt
C=CCOc1ccccc1/C=c1\sc2nc(-c3oc4ccccc4c3C)nn2c1=O	1	25	23	nt	1	nt	nt
COc1ccc(C2Nc3cc(OC)ccc3-n3cccc32)cc1 (configuration not stated)	-3	40	11	2	14	1	nt
c1ccc2c(c1)NC1(CCCCCC1)n1c-2nc2ccccc21	41	46	3	-3	42*	3	27
Oc1ccc(-c2c(-c3ccsc3)sc3ccccc23)cc1	8	41	30	-2	48*	22	61*
CN(C)c1ccc(N=Cc2nc(-c3ccccc3)oc2OC(=O)c2cccc(Cl)c2)cc1	26	9	1	3	16	20	nt
Nc1ccc(Nc2ccc([N+](=O)[O-])cc2[N+](=O)[O-])cc1	31	21	14	4	5	-2	nt
Cc1cc(-c2ccc(N3CCOCC3)cc2)nc2ccccc12	25	48	28	-1	58*	20	64*
COc1ccc2oc(=O)c(-c3csc(Nc4ccc(O)cc4)n3)cc2c1	30	19	37	-5	41*	39	-29
CCOC(=O)N1CCN(C(=O)c2ccc(C#CC3(O)CCCCC3)cc2)CC1	-7	5	25	1	5	3	nt
Cc1ccc(C(=O)NC(=S)Nc2ccccc2C(F)(F)F)cc1	21	28	26	5	40*	-14	12
COc1ccc(C(=O)CSc2nnc(COc3ccc(C#N)cc3)n2-c2ccccc2)cc1	-12	-5	15	-2	5	0	nt
O=C1CCC(C(=O)OCC(=O)N2N=C3/C(=C/c4ccccc4)CCCC3C2c2ccccc2)N1 (configuration not stated)	2	29	18	5	42*	17	19
COc1cc(S(=O)(=O)N2CCN(Cc3ccc4c(c3)OCO4)CC2)ccc1NC(C)=O	5	7	23	nt	8	nt	nt
CC(=O)/C(=C/c1ccc(N(C)C)cc1)C(=O)c1ccccc1	-11	18	15	2	41*	20	-17
COc1ccccc1NC(=S)N/N=C/c1ccc(O)cc1	37	47	37	-2	53*	18	-28
Cn1c(=O)n(C)c2cc(/C=C(/C#N)C(=O)NCc3ccco3)ccc21	4	21	34	-1	43*	12	37*
COc1ccc(S(=O)(=O)N2CCC(C(=O)N[C@H](C(=O)NCc3ccco3)C(C)C)CC2)cc1	12	7	-5	-2	12	11	nt
COCCCNCC(=O)Nc1ccc(OC(F)(F)F)cc1	10	3	10	2	1	1	nt
CN(C)c1ccc([N+](=O)[O-])cc1C(=O)NCC(c1ccco1)N(C)C (configuration not stated)	16	10	-12	3	-13	15	nt
CCC(C(=O)Nc1cc(C)nn1-c1nc(C)cc(C)n1)c1ccccc1 (configuration not stated)	16	16	26	-1	44*	14	-1
